Data published in the supplement of paper PMC4723716.
± gives the uncertainty stated by the source. In all, about 9,900 compounds were measured (“viability index relative to DMSO control”: median about 1, lowest 2% from about 0.85 on). The sample holds the lowest values, similar compounds and a random draw of the others, so the mix is not that of the screen.

Test system: Plasmodium falciparum NF54 stage V gametocytes
Assay: viability index relative to DMSO control (fraction); higher = less gametocyte killing
Settings: 2.5 µM, incubation time: 72 h
Summary of the method: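 Gametocytes (P. falciparum NF54, stage V) were treated with compound at 2.5 µM for 72 hr at 37°C in low oxygen, in serum-free medium at 0.75% gametocytemia and 1.25% hematocrit. Counts of 20–70 µm2 red particles, taken from one field per well after MitoTracker Red CMXRos with saponin, were divided by the plate mean of solvent-only wells. This ratio is the viability index.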

[1] = library set: Broad Institute DOS
[2] = library set: Broad Institute Blood Stage

Row | SMILES | viability index [1] | viability index [2]
1 | Cc1ccc(S(=O)(=O)N(C)C[C@@H]2Oc3cc(C#CC4CCCC4)ccc3S(=O)(=O)N([C@H](C)CO)C[C@H]2C)cc1 | 0.766 ± 0.091 | 
2 | O=C(CC1CC1)N1CC2(C1)[C@@H](c1ccccc1)[C@H](CO)N2C(=O)c1ccccn1 | 1 ± 0.013 | 
3 | COc1ccc2c3c([C@H](CO)N(C[C@]33CN(C3)C(=O)c3cccc(F)c3)C(=O)c3cccc(F)c3)n(C)c2c1 | 1.04 ± 0.047 | 
4 | C[C@H]1CN([C@@H](C)CO)C(=O)c2cc(C#Cc3ccccc3)cnc2O[C@@H]1CN(C)C(=O)c1ccccc1 | 0.919 ± 0.071 | 
5 | C[C@H]1CN([C@@H](C)CO)C(=O)c2ccccc2-c2ccccc2CO[C@H]1CN(C)Cc1cccc2c1OCCCO2 | 0.825 ± 0.16 | 
6 | Cc1noc(C)c1S(=O)(=O)N(C)C[C@H]1OCc2cn(nn2)CCCC(=O)N([C@H](C)CO)C[C@@H]1C | 0.952 ± 0.014 | 
7 | Cc1noc(C)c1S(=O)(=O)Nc1ccc2c(c1)C(=O)N([C@@H](C)CO)C[C@@H](C)[C@@H](CN(C)C(=O)Nc1cccc3ccccc13)OCCCC[C@H](C)O2 | 0.828 ± 0.11 | 
8 | CC(=O)NC[C@H]1[C@@H](c2ccc(C#Cc3ccccc3F)cc2)[C@@H](CO)N1C(C)=O | 1.05 ± 0.002 | 
9 | COCC#Cc1ccc([C@@H]2[C@@H](CO)N3CCCCN(C(=O)NC4CCCC4)C[C@@H]23)cc1 | 1.01 ± 0.02 | 
10 | COCC(=O)N1[C@H](CO)[C@@H](c2ccccc2)C12CN(Cc1cc(F)ccc1F)C2 | 1.07 ± 0.023 | 
11 | O=C(C1CCOCC1)N1CC(=O)N2[C@@H](CO)[C@H](c3ccc(C#CCc4ccccc4)cc3)[C@@H]2C1 | 1.084 ± 0.0042 | 
12 | O=C(C[C@H]1CC[C@H]2[C@@H](COC[C@@H](O)CN2Cc2ccc(C(F)(F)F)cc2)O1)N1CCc2ccccc2C1 | 0.968 ± 0.024 | 
13 | COc1cccc(S(=O)(=O)N2CCCCN3[C@H](CO)[C@H](c4ccc(C#CCC(C)C)cc4)[C@@H]3C2)c1 | 1 ± 0.078 | 
14 | N#C[C@H]1[C@H](c2ccccc2C2=CCCCC2)[C@@H](CO)N1S(=O)(=O)c1ccccc1 | 0.757 ± 0.1 | 
15 | C/C=C/c1ccc([C@H]2[C@@H](CO)N(CC3CCCC3)[C@H]2CNS(C)(=O)=O)cc1 | 1.03 ± 0.099 | 
16 | O=C(C1CCOCC1)N1CC(=O)N2[C@H](CO)[C@H](c3ccc(/C=C/c4ccccc4)cc3)[C@@H]2C1 | 0.99 ± 0.011 | 
17 | O=S(=O)(c1ccc(-c2ccccc2)cc1)N1C[C@@H]2N[C@H](C1)[C@@H]2c1ccc(-c2ccncc2)cc1 | 1.072 ± 0.0057 | 
18 | Cc1noc(C)c1S(=O)(=O)N(C)C[C@@H]1Oc2c(NC(=O)c3ccc(-c4nccs4)cc3)cccc2C(=O)N([C@@H](C)CO)C[C@H]1C | 0.828 ± 0.018 | 
19 | C[C@@H]1CN([C@@H](C)CO)C(=O)CCCn2nncc2CO[C@H]1CN(C)S(=O)(=O)c1ccc(Oc2ccccc2)nc1 | 1 ± 0.074 | 
20 | N#Cc1cccc(-c2ccc([C@@H]3[C@@H]4CN(C(=O)c5ccc6c(c5)OCO6)C[C@H]3N4)cc2)c1 | 0.896 ± 0.077 | 
21 | C[C@H]1CCCCO[C@H](CN(C)C(=O)Nc2cccc3ccccc23)[C@@H](C)CN([C@@H](C)CO)C(=O)c2cc(NC(=O)CCC(F)(F)F)ccc2O1 | 0.993 ± 0.057 | 
22 | Cc1nn(C)cc1NC(=O)C[C@@H]1CC[C@@H]2[C@H](COc3ccc(NC(=O)c4cccc(F)c4)cc3C(=O)N2C)O1 | 1.15 ± 0.11 | 
23 | O=C(Nc1ccccc1F)N1CCCCN2[C@H](CO)[C@H](c3ccc(/C=C/c4ccccc4)cc3)[C@H]2C1 | 0.492 ± 0.14 | 

Row | SMILES | viability index [1] | viability index [2]
24 | CC(C)(C)[S@@](=O)N1Cc2cc(C(=O)NCc3ccccc3F)nc(-c3cccc(-c4cncnc4)c3)c2[C@H]1CCO | 0.801 ± 0.1 | 
25 | C[C@@H]1C/C=C/C[C@H](c2cccc(Cl)c2)NC(=O)[C@@H](Cc2ccccc2)N(C)C(=O)c2ccccc2O1.C[C@@H]1C/C=C\C[C@H](c2cccc(Cl)c2)NC(=O)[C@@H](Cc2ccccc2)N(C)C(=O)c2ccccc2O1 | 0.9516 ± 0.0088 | 
26 | CC(C)NC(=O)Nc1cccc2c1O[C@@H](CN(C)C(=O)Nc1ccccc1)[C@@H](C)CN([C@@H](C)CO)C2=O | 1.04 ± 0.011 | 
27 | C[C@H]1CN([C@@H](C)CO)C(=O)c2cc(/C=C/c3ccccc3)cnc2O[C@@H]1CN(C)S(=O)(=O)c1ccccc1F | 1.03 ± 0.082 | 
28 | COc1ccc2c3c([nH]c2c1)[C@H](CO)N(Cc1nccs1)C[C@]31CCN(Cc2cccnc2)CC1 | 0.946 ± 0.081 | 
29 | CNC[C@H]1Oc2c(NS(=O)(=O)c3ccc(Cl)cc3)cccc2C(=O)N([C@@H](C)CO)C[C@H]1C | 1.01 ± 0.034 | 
30 | COc1ccccc1CN1[C@@H]2CNC[C@H]1[C@@H]2c1ccc(-c2cccnc2)cc1 | 1.09 ± 0.1 | 
31 | C/C=C/c1ccc([C@H]2[C@H](CO)N(S(C)(=O)=O)[C@H]2CNCC2CCC2)cc1 | 0.688 ± 0.08 | 
32 | O=C(c1cnccn1)N1CC(=O)N2[C@H](C1)[C@@H](c1ccc(-c3cccc(F)c3)cc1)[C@@H]2CO | 1.02 ± 0.012 | 
33 | O=C(Nc1cc(F)ccc1F)N1CCCCN2[C@H](CO)[C@H](c3ccc(C4=CCCCC4)cc3)[C@@H]2C1 | 0.935 ± 0.14 | 
34 | C/C=C/c1ccc([C@H]2[C@@H](CO)N(C(=O)NC3CCCCC3)[C@H]2C#N)cc1 | 1.11 ± 0.16 | 
35 | C[C@@H]1CCCCO[C@@H](CN(C)S(=O)(=O)c2ccc(F)cc2)[C@@H](C)CN([C@@H](C)CO)C(=O)c2cc(N(C)C)ccc2O1 | 0 | 
36 | CC(C)NC(=O)Nc1cccc2c1O[C@H](CN(C)C(=O)Nc1ccccc1)[C@@H](C)CN([C@H](C)CO)C2=O | 0.975 ± 0.13 | 
37 | COc1ccc(S(=O)(=O)Nc2ccc3c(c2)CC(=O)N([C@@H](C)CO)C[C@@H](C)[C@H](CN(C)Cc2ccc(C(=O)Nc4ccccc4N)cc2)O3)cc1 | 0.836 ± 0.077 | 
38 | C[C@@H]1CCCCO[C@H](CN(C)C(=O)NC2CCCCC2)[C@@H](C)CN([C@H](C)CO)C(=O)c2cc(N(C)C)ccc2O1 | 1.14 ± 0.11 | 
39 | O=S(=O)(c1ccccc1)N1CCCCN2[C@H](CO)[C@@H](c3ccc(C#CC4CCCC4)cc3)[C@H]2C1 | 1.03 ± 0.056 | 
40 | C/C=C/c1ccc([C@H]2[C@@H](CO)N3CCCCN(S(=O)(=O)c4ccc(OC)cc4)C[C@@H]23)cc1 | 0.972 ± 0.078 | 
41 | O=C(c1ccc(F)cc1)N1C[C@@H]2N[C@H](C1)[C@H]2c1ccc(-c2cccnc2)cc1 | 1.08 ± 0.12 | 
42 | C[C@@H]1CN([C@@H](C)CO)C(=O)c2cccc(NC(=O)Nc3ccccc3)c2O[C@@H]1CN(C)C(=O)Nc1ccccc1 |  | 0.703 ± 0.052
43 | COCc1cn(CC[C@@H]2CC[C@H](NC(=O)Nc3c(C)noc3C)[C@@H](CO)O2)nn1 | 1.07 ± 0.097 | 
44 | CN(C)C(=O)c1cccc(-c2ccc3c(c2)[C@H]2[C@H](CCN2C(=O)c2cnccn2)[C@@H](CO)N3)c1 | 1.16 ± 0.02 | 
45 | C[C@H](CO)N1C[C@H](C)[C@H](CN(C)C(=O)C2CCCCC2)Oc2ncc(C#Cc3cccc(F)c3)cc2C1=O |  | 0.62 ± 0.074
46 | COc1ccccc1C#Cc1ccc([C@@H]2[C@H](CO)N3CCCCN(C(=O)C4CCC4)C[C@@H]23)cc1 | 0.967 ± 0.025 | 

Row | SMILES | viability index [1] | viability index [2]
47 | N#C[C@H]1[C@@H](c2ccccc2C2=CCCC2)[C@H](CO)N1C(=O)Cc1ccncc1 | 1.07 ± 0.13 | 
48 | O=C(Nc1cc(F)ccc1F)N1CCCCN2[C@@H](CO)[C@@H](c3ccc(C4=CCCCC4)cc3)[C@@H]2C1 | 0.818 ± 0.063 | 
49 | C[C@@H](NC(=O)C[C@H]1C=C[C@@H](NS(=O)(=O)c2cccc(F)c2)[C@H](CO)O1)c1ccccc1 | 1.17 ± 0.04 | 
50 | O=C(Cc1cccnc1)N1CC(=O)N2[C@H](CO)[C@@H](c3ccc(C#CC4CCCCC4)cc3)[C@H]2C1 | 1.04 ± 0.06 | 
51 | CC(C)(C)S(=O)N1Cc2cc(C(=O)O)nc(-c3cccc(-c4cc5ccccc5o4)c3)c2[C@@H]1CCO (stereo partly drawn) | 1.03 ± 0.023 | 
52 | CC(C)(C)[S@](=O)N1Cc2cc(C(=O)N3CCOCC3)nc(-c3cccc(-c4ccccc4F)c3)c2[C@@H]1CCO | 1.07 ± 0.044 | 
53 | C[C@H]1CN([C@@H](C)CO)C(=O)c2ccccc2-c2ccccc2CO[C@H]1CN(C)Cc1ccccc1C(F)(F)F | 0.726 ± 0.14 | 
54 | Cc1ccc(S(=O)(=O)Nc2cccc3c2O[C@H](CN(C)C(=O)Nc2ccc(C(F)(F)F)cc2)[C@H](C)CN([C@H](C)CO)C3=O)cc1 | 1.07 ± 0.04 | 
55 | Cc1ccc(S(=O)(=O)N2CC[C@@H]3[C@H](CO)Nc4ccc(-c5cccc(C(=O)N(C)C)c5)cc4[C@@H]32)cc1 | 0.77 ± 0.034 | 
56 | COCC(=O)N1CC[C@@]2(CC1)CN([C@@H](CO)c1[nH]c3cc(OC)ccc3c21)S(C)(=O)=O | 1.09 ± 0.06 | 
57 | C[C@H]1CN([C@@H](C)CO)C(=O)c2c(c3ccccc3n2C)-c2ccccc2CO[C@H]1CN(C)S(=O)(=O)c1ccc(C(F)(F)F)cc1 |  | 0.705 ± 0.04
58 | C[C@@H]1CC(=O)NCC/C=C\C[C@H](c2ccc3c(c2)OCO3)NC1=O | 1.059 ± 0.0056 | 
59 | Cc1noc(C)c1S(=O)(=O)Nc1ccc2c(c1)C(=O)N([C@@H](C)CO)C[C@H](C)[C@@H](CN(C)C(=O)Nc1cccc3ccccc13)OCCCC[C@H](C)O2 | 0.984 ± 0.043 | 
60 | COc1ccc2c3c([nH]c2c1)[C@@H](CO)N(C[C@]31CCN(CC2CCCCC2)CC1)C(=O)CN(C)C |  | 0.807 ± 0.026
61 | COc1ccc(S(=O)(=O)N(C)C[C@@H]2Oc3ccc(NC(=O)Nc4ccc(C(F)(F)F)cc4)cc3C(=O)N([C@H](C)CO)C[C@H]2C)cc1 | 0.957 ± 0.08 | 
62 | CC(C)C#Cc1ccc([C@H]2[C@@H](CO)N3C(=O)CN(C(=O)Cc4ccccc4)C[C@@H]23)cc1 | 1.07 ± 0.021 | 
63 | C[C@@H]1CN([C@H](C)CO)C(=O)c2c(c3ccccc3n2C)-c2ccccc2CO[C@H]1CN(C)C(=O)[C@@H](Cc1ccccc1)N(C)C | 1.14 ± 0.11 | 
64 | COc1ccc2c3c([C@H](CO)N(Cc4ccncc4)C[C@]33CN(C3)C(=O)C3CCCCC3)n(C)c2c1 | 1.03 ± 0.079 | 
65 | CNC[C@@H]1OCCCC[C@@H](C)Oc2ccc(NC(=O)Nc3ccc(OC)cc3)cc2C(=O)N([C@H](C)CO)C[C@H]1C | 1.05 ± 0.011 | 
66 | CO[C@H]1CN(C)C(=O)c2ccc(NS(C)(=O)=O)cc2OC[C@H](C)N(CC2CC2)C[C@@H]1C | 1.03 ± 0.087 | 
67 | CC(C)CC#Cc1ccc([C@@H]2[C@H](CO)N3CCCCN(C(=O)Nc4ccccc4)C[C@@H]23)cc1 | 0.877 ± 0.053 | 
68 | C[C@H](CO)N1C[C@H](C)[C@@H](CN(C)Cc2ccc3cccnc3c2)OCc2cnnn2CCCC1=O | 1.07 ± 0.014 | 
